Source: ChEMBL document CHEMBL3988442, “University of Dundee, Small-Polar-MMV Screening Library” (2021)

Experiments:
[1] = biological target: T1, Aspartate--tRNA(Asp/Asn) ligase (Mycobacterium tuberculosis (strain ATCC 25618 / H37Rv)) (UniProt P9WFW3); experiment: Assay for Asp RNA synthetase-1 from Mycobacterium tuberculosis; format: functional; design: scale not given: direction of the effect not stated beside the values; details: 30 µM; also: in the data most compounds retested in dose-response had high values
T1 sequence (whole entry): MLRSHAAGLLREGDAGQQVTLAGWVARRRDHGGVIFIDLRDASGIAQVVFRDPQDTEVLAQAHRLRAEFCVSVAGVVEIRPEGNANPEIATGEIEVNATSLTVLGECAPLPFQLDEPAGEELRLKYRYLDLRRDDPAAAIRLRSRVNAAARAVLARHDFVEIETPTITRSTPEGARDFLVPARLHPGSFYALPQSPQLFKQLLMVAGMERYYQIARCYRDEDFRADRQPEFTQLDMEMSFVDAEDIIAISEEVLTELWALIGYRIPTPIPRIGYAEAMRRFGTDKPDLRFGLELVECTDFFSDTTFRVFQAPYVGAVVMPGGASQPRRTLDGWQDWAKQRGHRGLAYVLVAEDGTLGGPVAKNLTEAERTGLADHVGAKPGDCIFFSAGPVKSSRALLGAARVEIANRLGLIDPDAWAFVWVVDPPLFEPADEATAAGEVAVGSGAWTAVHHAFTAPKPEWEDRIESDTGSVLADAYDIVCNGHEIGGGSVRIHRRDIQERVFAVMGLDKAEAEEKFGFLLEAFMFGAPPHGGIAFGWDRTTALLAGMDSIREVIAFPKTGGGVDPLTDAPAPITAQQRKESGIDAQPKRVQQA

[2] = biological target: Shiga toxin 2 (Escherichia coli O157:H7) (UniProt P09385+P09386); experiment: E. coli 0.157:H7 Shiga Toxin SOP - stx2 screening assay; format: functional; design: scale not given: direction of the effect not stated beside the values; details: 30 µM

SMILES | Percent Effect [1] [%] | Percent Effect [2] [%]
CC(C)C(=O)NCc1cccc(N2CCCCC2=O)c1 | -1.01 | 6.13
O=C(NCc1cccc(F)c1)N1CCC2(CC(=O)N(c3ccsc3)C2)C1 (centres undefined) | -4.15 | -7.69
Cn1nc(C2CCCN(C(=O)Cc3ccsc3)C2)c2nccnc21 (centres undefined) | -0.402 | 7.06
O=C(NC1COC2(CCN(Cc3ccccn3)CC2)C1)c1ccccn1 (centres undefined) | -7.74 | -29.1
Cn1ncc2c1CCCC2NCc1ccc(Cl)s1 (centres undefined) | -3.2 | 28.8
O=C(CC1CC1)N1CC[C@H]2[C@@H]1CCC(=O)N2c1cccnc1 | -4.48 | -0.916
CC(C)c1nc2n(n1)CC(NCc1nnnn1C1CC1)CC2 (centres undefined) | 1.55 | 8.39
CN(C)C(=O)c1cccc(NC(=O)N(CCO)Cc2ccsc2)c1 | -4.93 | -18.5
Cc1cc(=O)[nH]c(CCNC(=O)C(c2ccc(F)cc2)N(C)C)n1 (centres undefined) | -1.19 | -71.7
Cn1cccc1CN1CCC2(CCCN(C(=O)Cc3cccnc3)C2)C1 (centres undefined) | 4.47 | -14.5
O=C(NC1CCCC1)[C@@H]1CN(Cc2nccs2)C[C@H]2OCC[C@H]21 | 4.4 | -7.97
CCNC(=O)[C@@H]1C[C@@H](NC(=O)Cc2ccncc2)CN1Cc1ccsc1 | -3.17 | -0.12
O=C(c1ccco1)N1CCCC(c2cc(C(F)F)n3ncnc3n2)C1 (centres undefined) | -0.849 | -7.72
CCOC(CC)C(=O)NCCC(=O)N1CCN(c2ccccn2)CC1 (centres undefined) | 2.61 | -11.4
CCOc1cc(C(=O)N2CCCC(n3cncn3)C2)ccc1C (centres undefined) | 1.17 | 17.5
Cc1cccc(N2CCC(NC(=O)CCCc3cccs3)CC2)n1 | 8.77 | -2
CCCNCC1(O)CCCN(Cc2cccc(C)c2)C1=O (centres undefined) | -0.345 | 0.574
Cc1noc(CCCC(=O)NC(C)c2ccccn2)n1 (centres undefined) | -1.28 | 16
CN(C)c1cc(C(=O)N2CCN(c3cnccn3)CC2)ccn1 | -1.5 | 3.8
COC(=O)c1cccc(NC(=O)CN2CCN(S(C)(=O)=O)CC2)c1 | 1.93 | 10.4
CCc1nccn1C1CCCN(C(=O)c2cc3nc(C)ccc3o2)C1 (centres undefined) | -2.42 | 20.3
CS(=O)(=O)NCc1cnc2n1CCN(Cc1ccsc1)CC2 | -2.39 | -23.6

SMILES | Percent Effect [1] [%] | Percent Effect [2] [%]
Cc1cnn(CCNCc2ccc(F)cc2Cl)c1 | 0.495 | -22.9
COCCCN1CCC(NC(=O)C(C)C)CC1 | -2.37 | -36.2
CCN(Cc1ccc2c(c1)OCCO2)C(=O)NC(C)Cn1ccnc1 (centres undefined) | 5.58 | -4.95
CC(C)c1ccc(CN2CCC3(CCCN(c4nncs4)C3)C2)cc1 (centres undefined) | 1 | 5.96
Cc1ccc(CNC(c2ccccc2)c2nccn2C)cc1C (centres undefined) | 1.11 | 14.8
CCn1nc2c(cc1=O)CN(Cc1nc(N)c3ccccc3n1)CC2 | 1.61 | 15.6
Cc1nnc(NC(=O)NCc2cccnc2N(C)C)s1 | -2.76 | -16.1
Cc1cc(C)c(OCC(=O)NS(=O)(=O)c2cccnc2)c(C)c1 | -4.5 | -1.8
CCc1ccc(C(=O)N2CCCC(c3noc(CC)n3)C2)o1 (centres undefined) | -2.33 | 10.6
COc1ccc(C(C(=O)O)N2CCCN(C3CCCC3)CC2)cc1OC (centres undefined) | 0.804 | -25.6
CN(C)C(=O)[C@@H]1C[C@@H]2CCN(Cc3nccs3)C[C@@H]2O1 | 1.05 | 2.36
Cc1cnn(CCC(=O)N2C[C@H]3CC[C@@H]2CN(CC(=O)N(C)C)C3)c1 | 4.25 | -21.6
Cc1nnc(NC(=O)CN2CCCC(Cn3cncn3)C2)s1 (centres undefined) | 2.66 | -3.39
CCc1nc(C2CCCN2Cc2nc(C3CC3)no2)no1 (centres undefined) | -4.58 | -6.89
CN1C(=O)C[C@@H]2[C@@H]1CCN2C(=O)c1ccc[nH]1 | -4.63 | -6.89
Cc1ccc(CN2CCn3c(C(=O)N(C)C)cnc3C2)s1 | 5.69 | -13.3
O=C(c1cnccn1)N1CCc2onc(CN3CCOCC3)c2C1 | -0.84 | -5.1
COc1ccc(NC(=O)Cn2nc(C)c(C)cc2=O)cc1OC | -0.123 | -13.1
COc1c(CNC(c2ccc(F)cc2)c2nccn2C)c(C)nn1C (centres undefined) | -6.01 | -17.1
Cc1cc(NCc2cc3n(n2)CCCN(S(C)(=O)=O)C3)ncn1 | -7.29 | 25.2
Cn1cccc1-c1cc(C(=O)N2CC(c3cccnc3)C2)[nH]n1 | -0.915 | -50.6
COC(=O)c1ccc(N2CCN(C(=O)c3cnn(C)c3)C(C)C2)cc1 (centres undefined) | 0.343 | -15.2

SMILES | Percent Effect [1] [%] | Percent Effect [2] [%]
O=C(Cc1ccc2c(c1)OCCO2)NCCc1nnc2n1CCC2 | 6.11 | 15.8
CCCC(C)C(=O)N1CCC(n2cccc2C(=O)OC)CC1 (centres undefined) | 0.787 | -16.1
Cc1ccccc1CC(=O)N(C)C1CCN(c2ccccn2)CC1 | -1.19 | 6.11
CC(O)CN1CCC(CNCc2c[nH]nc2C(C)(C)C)CC1 (centres undefined) | 0.384 | 14.9
CCOCC1CN(S(=O)(=O)N(C)C)Cc2cnn(C)c21 (centres undefined) | -3.4 | 6.68
CC(C)Cc1nc(OCC(N)=O)c(C#N)c2c1CCC2 | 2.64 | -13.7
Cc1ccoc1C(=O)NC1CCN(Cc2cccc3c2OCCO3)CC1 | -2.4 | -34.8
Cc1cnn(CC2CCCN2C(=O)c2ccc3nnc(C)n3c2)c1 (centres undefined) | 0.189 | -37.5
Cc1ccsc1CN(C)Cc1nc2c(cnn2C)c(=O)[nH]1 | -2.46 | -6.66
Cc1csc(N2CCN(CC(=O)Nc3nncs3)CC2C)n1 (centres undefined) | -3.09 | 3.44
COc1ccc(CNC(=O)NCc2c(C)cc(C)[nH]c2=O)cc1 | 4.97 | 34.9
CS(=O)(=O)Cc1cccc(C(=O)N2CCCC(n3cccn3)C2)c1 (centres undefined) | -2.52 | -47.9
CC(C)NC(=O)C1CN(C(=O)N2CCCC2)CC12CCOCC2 (centres undefined) | -2.03 | 8.24
CC(C)Nc1ccc2nc(C3CCN(C(C)C)CC3)nn2c1 | -0.549 | -8.89
CCCNC(=O)Cn1cc(-c2ccccc2)cn1 | -2.52 | -0.0685
O=C(COCc1nc(-c2ccncc2)no1)N1CCCC1 | 15.3 | -21.3
CCc1ccc(CCC(=O)N2CCOCC2c2ncon2)cc1 (centres undefined) | 2.77 | 20.7
COCCN1CCN(C(C)C(=O)Nc2ccnn2C(C)C)CC1 (centres undefined) | 0.69 | -2.27
CC(C)N1CCOCC2(CN(Cc3ccco3)CCO2)C1 (centres undefined) | 1.82 | 5.04
Cc1nc(CCNC(=O)N2CCC(Cc3cnn(C)c3)C2)cs1 (centres undefined) | -5.21 | -13.9
Cn1cc(CNC2CCCN(Cc3noc(C4CC4)n3)C2)cn1 (centres undefined) | -1.26 | 24.8
O=C(Cn1ccnc1)N1C[C@@H]2CC[C@H](Oc3ccccc3)[C@@H]2C1 | 5.52 | 2.5

SMILES | Percent Effect [1] [%] | Percent Effect [2] [%]
Cc1cc(C(=O)NC2CCc3nc(C)cn3C2)[nH]n1 (centres undefined) | -3.72 | -2.92
CCC1=N[C@@]2(CC[C@@H]3CN(C(=O)NCc4ccccc4)C[C@@H]32)C(=O)N1 | 1.75 | 5.39
CN1C(=O)C(C)(C)COc2cc(NS(=O)(=O)c3ccccc3)ccc21 | -5.61 | 8.93
Cc1noc(C)c1CCC(=O)N1CCCN(Cc2cscn2)CC1 | -0.789 | 27.4
CCCSCC(=O)NS(=O)(=O)c1ccc2c(c1)OCCO2 | -3.99 | 19.7
Cn1ccnc1CN1CCCC1c1noc(C2CC2)n1 (centres undefined) | -0.426 | -7.56
CCCn1nc2c(cc1=O)CN(CCS(C)(=O)=O)CC2 | 5.96 | 0.931
O=C1N(c2ccc(Br)cc2)Cc2nc(=O)[nH]n21 | -4.79 | -34.3
O=C(Cc1ccc2c(c1)OCCO2)NC1CCCC1 | -0.698 | 3.29
c1ccc(C[C@H]2CN(Cc3nccs3)CC[C@H]2OCC2CC2)cc1 | 3.93 | 16
Cc1nccn1C1CCCN(C(=O)c2cc(O)nc3ccccc23)C1 (centres undefined) | 1.77 | 5.42
OC(CN1CCC(c2ccn[nH]2)CC1)c1cccc(F)c1 (centres undefined) | -4.71 | -2.5
Cc1n[nH]c(C2CN(C(=O)c3ccnc(C4CC4)n3)CCO2)n1 (centres undefined) | 1.3 | 28.6
Cn1cnc2c1CCN(Cc1cccc(C(N)=O)c1)C2 | -3.03 | -13.1
Cc1cnn(C2CCCN(C(=O)c3sccc3C#N)C2)c1 (centres undefined) | 1.95 | -36.4
O=C(Cc1ccccc1F)N1C[C@@H]2COC[C@]2(COc2cccnc2)C1 | 6.28 | 3.35
Cc1ccccc1C1(CNc2nnc(C)c(C)c2C#N)CCOCC1 | 2.96 | 18.2
CCc1nc(C)ncc1C(=O)N1CCCC(n2nc(C)nc2C)C1 (centres undefined) | -3.03 | 0.321
CCOCC1CN(S(C)(=O)=O)Cc2cnn(C)c21 (centres undefined) | -0.204 | -35.8
Cn1ccnc1CN1CCN(Cc2ccccc2C#N)CC1 | 1.91 | 7.78
CCc1cnc(CN2CCC(N(C)Cc3noc(C4CC4)n3)C2)o1 (centres undefined) | -1.09 | -33.4
